Results reported in PubChem BioAssay (Tox21).
Inconclusive results are not listed. The source made the active and inactive calls. The call rests on the fitted dose curve; in most records, active means well fitted curve in the direction sought with a large enough effect in the repeat runs; inconclusive means weak or mixed curves; inactive means no such curve, though single readings can be large; an effect the other way counts as inactive or inconclusive.

Legend:
[1] = qHTS RealTime-Glo MT Cell Viability Assay in HEK293 cells - 16 hour (AID 1224872); further: top concentration of the series differs between compounds; nearly all actives have a fitted effect of over 50% in size
In short: (§1)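 Quantitative high-throughput screen of the Tox21 10K library in HEK293: cells and RealTime-Glo reagents plated together, compound added at 5 h, luminescence monitored through 40 h at 37 C.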

[2] = qHTS RealTime-Glo MT Cell Viability Assay in HepG2 cells - 8 hour (AID 1224873); further: nearly all actives have a fitted effect of over 55% in size
In short: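 HepG2 cells (600/well) mixed with RealTime-Glo MT reagent, settled 5 h at 37 C/5% CO2 before compound addition. Nonlytic NanoLuc luminescence from viable-cell prosubstrate reduction read repeatedly during 40 h treatment at 37 C.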

[3] = qHTS RealTime-Glo MT Cell Viability Assay in HEK293 cells - 40 hour (AID 1224874); details: RealTime-Glo luminescence; max response: hits give low values; further: nearly all actives have a fitted effect of over 50% in size
In short: (§2)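 Viable HEK293 cells reduce a cell-permeant prosubstrate; the product diffuses out and is consumed by NanoLuc in the medium to give light. Compounds went in after a 5 h incubation and plates were read over the treatment course.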

[4] = A CellTox Green Cytotoxicity Assay to monitor cytotoxicity in HEK293 cells - 24 hour (AID 1224875); further: series mostly up to about 77 µM; nearly all actives have a fitted effect of over 45% in size
In short: (§3)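 Fluorescence intensity, read at 0, 8, 16, 24, 32 and 40 h of compound treatment, reflected dye binding to DNA of dead HEK293 cells; compounds (23 nL, DMSO) were added 5 h after plating cells with reagent.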

[5] = A CellTox Green Cytotoxicity Assay to monitor cytotoxicity in HepG2 cells - 16 hour (AID 1224876); further: nearly all actives have a fitted effect of over 45% in size
In short: (§4)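 Using 1536-well format, dye-containing HepG2 suspension was seeded, allowed 5 h at 37 C/5% CO2, dosed by pintool with compounds, positive and negative controls, and imaged for fluorescence across 40 h.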

[6] = qHTS RealTime-Glo MT Cell Viability Assay in HepG2 cells - 32 hour (AID 1224877); further: nearly all actives have a fitted effect of over 55% in size
In short: (§5)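 Compound treatment began 5 h after plating HepG2 cells (600/well) with NanoLuc luciferase and prosubstrate. Plates stayed at 37 C for 40 h; luminescence was captured at six time points, 0 h through 40 h.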

[7] = A CellTox Green Cytotoxicity Assay to monitor cytotoxicity in HepG2 cells - 24 hour (AID 1224878); further: nearly all actives have a fitted effect of over 45% in size
In short: as §4

[8] = A CellTox Green Cytotoxicity Assay to monitor cytotoxicity in HepG2 cells - 40 hour (AID 1224879); further: nearly all actives have a fitted effect of over 40% in size
In short: as §4

[9] = qHTS RealTime-Glo MT Cell Viability Assay in HEK293 cells - 0 hour (AID 1224880); further: top concentration of the series differs between compounds; nearly all actives have a fitted effect of over 45% in size
In short: as §2

[10] = A CellTox Green Cytotoxicity Assay to monitor cytotoxicity in HEK293 cells - 32 hour (AID 1224881); further: nearly all actives have a fitted effect of over 40% in size
In short: as §3

[11] = A CellTox Green Cytotoxicity Assay to monitor cytotoxicity in HepG2 cells - 0 hour (AID 1224882); further: nearly all actives have a fitted effect of over 35% in size
In short: as §4

[12] = A CellTox Green Cytotoxicity Assay to monitor cytotoxicity in HepG2 cells - 32 hour (AID 1224883); further: nearly all actives have a fitted effect of over 50% in size
In short: as §4

[13] = A CellTox Green Cytotoxicity Assay to monitor cytotoxicity in HEK293 cells - 8 hour (AID 1224884); further: nearly all actives have a fitted effect of over 35% in size
In short: as §3

[14] = qHTS RealTime-Glo MT Cell Viability Assay in HepG2 cells - 16 hour (AID 1224885); further: nearly all actives have a fitted effect of over 50% in size
In short: as §5

[15] = qHTS RealTime-Glo MT Cell Viability Assay in HEK293 cells - 24 hour (AID 1224886)
In short: as §1

[16] = qHTS RealTime-Glo MT Cell Viability Assay in HEK293 cells - 8 hour (AID 1224887)
In short: as §2

[17] = A CellTox Green Cytotoxicity Assay to monitor cytotoxicity in HEK293 cells - 16 hour (AID 1224888); further: nearly all actives have a fitted effect of over 35% in size
In short: as §3

[18] = qHTS RealTime-Glo MT Cell Viability Assay in HepG2 cells - 0 hour (AID 1224889); further: nearly all actives have a fitted effect of over 50% in size
In short: as §5

[19] = A CellTox Green Cytotoxicity Assay to monitor cytotoxicity in HepG2 cells - 8 hour (AID 1224890); further: nearly all actives have a fitted effect of over 45% in size
In short: as §4

[20] = qHTS assay to identify small molecule antagonists of the estrogen receptor alpha (ER-alpha) signaling pathway using the BG1 cell line in the presence of 0.1 nM 17-beta-estradiol - cell viability counter screen (AID 1259241); further: nearly all actives have a fitted effect of over 40% in size
In short: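 Live-cell protease activity (CellTiter-Fluor fluorescence, 30 min) was read in the same wells after VM7Luc4E2 cells had been exposed to compounds with 0.1 nM 17beta-estradiol for 22 hr at 37C.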
On the % scale 0 is the no-effect control and ±100 the full control effect.

CCCc1ncc(C[n+]2ccccc2C)c(N)n1
inactive: Potency [1] | outcome [2] | max response [3] 6.68% | outcome [4] | outcome [5] | Potency [6] | outcome [7] | Potency [8] | Potency [9] | outcome [10] | Potency [11] | Potency [12] | outcome [13] | outcome [14] | Potency [15] | Potency [16] | outcome [17] | Potency [18] | outcome [19] | outcome [20]

O=C(O)Cc1csc(-c2ccc(Cl)cc2)n1
inactive: Potency [1] | outcome [2] | max response [3] 1.2% | outcome [4] | outcome [5] | Potency [6] | outcome [7] | Potency [8] | Potency [9] | outcome [10] | Potency [11] | Potency [12] | outcome [13] | outcome [14] | Potency [15] | Potency [16] | outcome [17] | Potency [18] | outcome [19] | outcome [20]

CCCCCCCCCCCCSC
inactive: Potency [1] | outcome [2] | max response [3] 0.729% | outcome [4] | outcome [5] | Potency [6] | outcome [7] | Potency [8] | Potency [9] | outcome [10] | Potency [11] | Potency [12] | outcome [13] | outcome [14] | Potency [15] | Potency [16] | outcome [17] | outcome [19] | outcome [20]

CC1=CCC(O)(C(C)C)CC1 (stereo not drawn)
inactive: Potency [1] | outcome [2] | max response [3] 2.79% | outcome [4] | outcome [5] | Potency [6] | outcome [7] | Potency [8] | Potency [9] | outcome [10] | Potency [11] | Potency [12] | outcome [13] | outcome [14] | Potency [15] | Potency [16] | outcome [17] | Potency [18] | outcome [19] | outcome [20]

Cc1ccccc1N=C(N)N=C(N)N
inactive: Potency [1] | outcome [2] | max response [3] -9.52% | outcome [4] | outcome [5] | Potency [6] | outcome [7] | Potency [8] | Potency [9] | outcome [10] | Potency [11] | Potency [12] | outcome [13] | outcome [14] | Potency [15] | Potency [16] | outcome [17] | Potency [18] | outcome [19] | outcome [20]

CCCCc1ccc2c(n1)[C@@H](c1ccc(OC)cc1C[C@H](C)C(=O)O)[C@H](C(=O)O)[C@H]2c1ccc2c(c1)OCO2
inactive: Potency [1] | outcome [2] | max response [3] 0.185% | outcome [4] | outcome [5] | Potency [6] | outcome [7] | Potency [8] | Potency [9] | outcome [10] | Potency [11] | Potency [12] | outcome [13] | outcome [14] | Potency [16] | outcome [17] | outcome [19] | outcome [20]

CNCC(O)c1ccc(O)c(O)c1 (stereo not drawn)
inactive: Potency [1] | outcome [2] | max response [3] 0.68% | outcome [4] | outcome [5] | Potency [6] | outcome [7] | Potency [8] | Potency [9] | outcome [10] | Potency [11] | Potency [12] | outcome [13] | outcome [14] | Potency [15] | Potency [16] | outcome [17] | outcome [19] | outcome [20]

Cc1ncc(COP(=O)(O)O)c(C=O)c1O
inactive: Potency [1] | outcome [2] | max response [3] -0.601% | outcome [4] | outcome [5] | Potency [6] | outcome [7] | Potency [8] | Potency [9] | outcome [10] | Potency [11] | Potency [12] | outcome [13] | outcome [14] | Potency [15] | Potency [16] | outcome [17] | Potency [18] | outcome [19] | outcome [20]

CC12CCC(C(=O)C1=O)C2(C)C (stereo not drawn)
inactive: Potency [1] | outcome [2] | max response [3] -1.01% | outcome [4] | outcome [5] | Potency [6] | outcome [7] | Potency [8] | Potency [9] | outcome [10] | Potency [11] | Potency [12] | outcome [13] | outcome [14] | Potency [15] | Potency [16] | outcome [17] | Potency [18] | outcome [19] | outcome [20]

CCC(C)(CN(C)C)OC(=O)c1ccccc1 (stereo not drawn)
inactive: Potency [1] | outcome [2] | max response [3] 12.1% | outcome [4] | outcome [5] | Potency [6] | outcome [7] | Potency [8] | Potency [9] | outcome [10] | Potency [11] | Potency [12] | outcome [13] | outcome [14] | Potency [16] | outcome [17] | Potency [18] | outcome [19] | outcome [20]

CCCCCCCCCCOc1cc2c(=O)c(C(=O)OCC)c[nH]c2cc1OCC
inactive: activity change, negative = cytotoxicity [1] -0.329% [at 6.97 µM] | viability change, negative = cytotoxic [2] 8.14% [at 6.97 µM] | max response [3] 4.14% | activity change [4] 2.15% [at 6.97 µM] | cytotoxicity increase [5] 1.94% [at 6.97 µM] | activity change, negative = cytotoxic [6] 0.806% [at 6.97 µM] | cytotoxicity [7] 2.18% [at 6.97 µM] | cytotoxicity increase [8] -5.64% [at 6.97 µM] | activity change, negative = cytotoxicity [9] -0.96% [at 6.97 µM] | cytotoxicity increase [10] 0.664% [at 6.97 µM] | cytotoxicity [11] 9.56% [at 6.97 µM] | cytotoxicity increase [12] -9.18% [at 6.97 µM] | cytotoxicity increase [13] 2.19% [at 6.97 µM] | activity change, negative = cytotoxic [14] 4.28% [at 6.97 µM] | activity change, negative = cytotoxicity [15] 3.7% [at 6.97 µM] | activity change, negative = cytotoxicity [16] 3.87% [at 6.97 µM] | activity change [17] 0.406% [at 6.97 µM] | activity change, negative = cytotoxicity [18] 9.73% [at 6.97 µM] | cytotoxicity increase [19] -1.8% [at 6.97 µM] | activity change, negative = cytotoxicity [20] 4.33% [at 8.39 µM]

CCOC(=O)CCC(=O)OCC
inactive: Potency [1] | outcome [2] | max response [3] 3.67% | outcome [4] | outcome [5] | Potency [6] | outcome [7] | Potency [8] | Potency [9] | outcome [10] | Potency [11] | Potency [12] | outcome [13] | outcome [14] | Potency [15] | Potency [16] | outcome [17] | outcome [19] | outcome [20]

CCCCCCCCCCCCCCC(=O)O
inactive: Potency [1] | outcome [2] | max response [3] 23.9% | outcome [4] | outcome [5] | Potency [6] | outcome [7] | Potency [8] | Potency [9] | outcome [10] | Potency [11] | Potency [12] | outcome [13] | outcome [14] | Potency [16] | outcome [17] | Potency [18] | outcome [19] | outcome [20]

CC(C#N)(CCC(=O)O)N=NC(C)(C#N)CCC(=O)O (stereo not drawn)
inactive: Potency [1] | outcome [2] | max response [3] 3.09% | outcome [4] | outcome [5] | Potency [6] | outcome [7] | Potency [8] | Potency [9] | outcome [10] | Potency [11] | Potency [12] | outcome [13] | outcome [14] | Potency [15] | Potency [16] | outcome [17] | Potency [18] | outcome [19] | outcome [20]
